Experimental data reported in the supplement of paper PMC11732987, “Enantioselective OTUD7B fragment discovery through chemoproteomics screening and high-throughput optimisation” (Communications Chemistry, 2025).

Tests used:
Test in all cases: log2 ratio of Biotin-Ahx-Ub-VS probe labelling (fragment/DMSO); higher = less target engagement (more negative = stronger competition), active = hit call of the paper (q ≤ 0.05, log2 ratio ≤ -1)
Conditions in all cases: compound concentration: 200 uM; treatment time: 3 h
USP16 = USP16 (UniProt Q9Y5T5)
Method in brief: (§1)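 Labelled DUBs from HEK293T lysate were NeutrAvidin-enriched, digested with LysC and trypsin, and run by diaPASEF LC-MS/MS. Before that, each 495 µg sample in Tris/CHAPS/IGEPAL buffer with protease inhibitors was treated in triplicate with fragment at 200 µM or vehicle for 3 h, then with Biotin-Ahx-Ub-VS at 0.5 µM final for 1 h. Values are average log2 ratios of fragment over vehicle by unpaired t-test, based on global-median-normalised Spectronaut label-free quantities from proteins with ≥2 unique peptides.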

USP19 = target: T1, USP19 (UniProt O94966)
T1 sequence (whole entry): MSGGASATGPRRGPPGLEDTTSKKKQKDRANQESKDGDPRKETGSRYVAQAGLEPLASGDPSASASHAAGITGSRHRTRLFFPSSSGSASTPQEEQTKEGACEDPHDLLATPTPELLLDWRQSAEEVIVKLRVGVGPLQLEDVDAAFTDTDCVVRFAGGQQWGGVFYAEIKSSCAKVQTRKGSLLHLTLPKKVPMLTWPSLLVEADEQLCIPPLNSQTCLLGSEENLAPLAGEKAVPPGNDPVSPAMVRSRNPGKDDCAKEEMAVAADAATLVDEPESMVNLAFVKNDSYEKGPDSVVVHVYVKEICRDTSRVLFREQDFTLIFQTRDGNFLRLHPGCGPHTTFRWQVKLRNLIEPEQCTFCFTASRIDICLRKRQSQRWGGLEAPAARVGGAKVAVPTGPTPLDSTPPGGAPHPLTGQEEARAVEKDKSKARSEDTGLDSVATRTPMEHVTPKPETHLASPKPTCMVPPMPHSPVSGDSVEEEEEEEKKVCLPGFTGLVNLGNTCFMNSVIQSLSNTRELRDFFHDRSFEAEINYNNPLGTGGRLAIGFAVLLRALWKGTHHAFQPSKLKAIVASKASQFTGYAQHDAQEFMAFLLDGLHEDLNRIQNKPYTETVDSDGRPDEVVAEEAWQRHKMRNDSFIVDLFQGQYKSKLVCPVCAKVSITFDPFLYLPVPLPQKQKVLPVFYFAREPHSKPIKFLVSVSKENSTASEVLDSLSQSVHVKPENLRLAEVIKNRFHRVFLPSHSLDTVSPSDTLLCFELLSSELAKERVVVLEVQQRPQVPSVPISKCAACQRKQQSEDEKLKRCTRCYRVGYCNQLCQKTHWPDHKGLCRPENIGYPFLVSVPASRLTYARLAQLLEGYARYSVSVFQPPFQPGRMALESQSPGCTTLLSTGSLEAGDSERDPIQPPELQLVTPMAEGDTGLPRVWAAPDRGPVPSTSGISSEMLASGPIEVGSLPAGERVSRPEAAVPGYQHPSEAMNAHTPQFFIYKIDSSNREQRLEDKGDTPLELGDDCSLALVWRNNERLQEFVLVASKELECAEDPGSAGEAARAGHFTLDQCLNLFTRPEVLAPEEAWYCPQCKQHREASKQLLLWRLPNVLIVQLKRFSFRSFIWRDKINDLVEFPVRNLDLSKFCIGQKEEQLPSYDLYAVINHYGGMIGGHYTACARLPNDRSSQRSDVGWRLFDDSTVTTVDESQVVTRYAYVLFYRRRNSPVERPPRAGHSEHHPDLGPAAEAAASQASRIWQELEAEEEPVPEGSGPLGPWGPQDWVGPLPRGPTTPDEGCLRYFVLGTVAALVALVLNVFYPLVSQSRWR
Method in brief: as §1

USP24 = USP24 (UniProt Q9UPU5)
Method in brief: as §1

USP25 = target: T2, USP25 (UniProt Q9UHP3)
T2 sequence (whole entry): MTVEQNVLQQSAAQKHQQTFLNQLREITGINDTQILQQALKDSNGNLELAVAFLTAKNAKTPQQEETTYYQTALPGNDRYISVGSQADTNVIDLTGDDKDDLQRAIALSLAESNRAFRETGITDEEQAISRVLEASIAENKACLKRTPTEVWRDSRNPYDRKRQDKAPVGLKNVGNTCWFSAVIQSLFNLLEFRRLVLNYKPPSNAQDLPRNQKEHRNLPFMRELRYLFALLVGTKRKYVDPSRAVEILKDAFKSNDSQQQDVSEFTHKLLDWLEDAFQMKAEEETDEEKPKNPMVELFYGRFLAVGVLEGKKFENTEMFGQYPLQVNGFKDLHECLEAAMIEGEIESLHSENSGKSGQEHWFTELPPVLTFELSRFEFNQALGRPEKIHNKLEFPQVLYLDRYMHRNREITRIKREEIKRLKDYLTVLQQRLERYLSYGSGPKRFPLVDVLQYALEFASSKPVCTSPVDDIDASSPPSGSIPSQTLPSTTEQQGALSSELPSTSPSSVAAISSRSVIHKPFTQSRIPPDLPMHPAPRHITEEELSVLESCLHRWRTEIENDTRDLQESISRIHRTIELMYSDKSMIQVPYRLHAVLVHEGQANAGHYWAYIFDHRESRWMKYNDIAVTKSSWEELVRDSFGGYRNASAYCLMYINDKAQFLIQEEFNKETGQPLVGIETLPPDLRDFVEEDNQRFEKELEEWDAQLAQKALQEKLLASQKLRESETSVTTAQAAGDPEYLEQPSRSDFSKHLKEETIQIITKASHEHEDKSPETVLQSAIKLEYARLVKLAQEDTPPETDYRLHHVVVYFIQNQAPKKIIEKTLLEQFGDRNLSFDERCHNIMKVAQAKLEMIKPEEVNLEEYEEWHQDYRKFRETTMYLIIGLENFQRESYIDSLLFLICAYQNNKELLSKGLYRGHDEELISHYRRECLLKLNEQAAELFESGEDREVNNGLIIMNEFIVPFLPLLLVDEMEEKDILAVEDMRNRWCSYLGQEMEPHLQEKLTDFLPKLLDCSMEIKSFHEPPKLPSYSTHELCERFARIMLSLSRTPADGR
Method in brief: as §1

USP28 = target: T3, USP28 (UniProt Q96RU2)
T3 sequence (whole entry): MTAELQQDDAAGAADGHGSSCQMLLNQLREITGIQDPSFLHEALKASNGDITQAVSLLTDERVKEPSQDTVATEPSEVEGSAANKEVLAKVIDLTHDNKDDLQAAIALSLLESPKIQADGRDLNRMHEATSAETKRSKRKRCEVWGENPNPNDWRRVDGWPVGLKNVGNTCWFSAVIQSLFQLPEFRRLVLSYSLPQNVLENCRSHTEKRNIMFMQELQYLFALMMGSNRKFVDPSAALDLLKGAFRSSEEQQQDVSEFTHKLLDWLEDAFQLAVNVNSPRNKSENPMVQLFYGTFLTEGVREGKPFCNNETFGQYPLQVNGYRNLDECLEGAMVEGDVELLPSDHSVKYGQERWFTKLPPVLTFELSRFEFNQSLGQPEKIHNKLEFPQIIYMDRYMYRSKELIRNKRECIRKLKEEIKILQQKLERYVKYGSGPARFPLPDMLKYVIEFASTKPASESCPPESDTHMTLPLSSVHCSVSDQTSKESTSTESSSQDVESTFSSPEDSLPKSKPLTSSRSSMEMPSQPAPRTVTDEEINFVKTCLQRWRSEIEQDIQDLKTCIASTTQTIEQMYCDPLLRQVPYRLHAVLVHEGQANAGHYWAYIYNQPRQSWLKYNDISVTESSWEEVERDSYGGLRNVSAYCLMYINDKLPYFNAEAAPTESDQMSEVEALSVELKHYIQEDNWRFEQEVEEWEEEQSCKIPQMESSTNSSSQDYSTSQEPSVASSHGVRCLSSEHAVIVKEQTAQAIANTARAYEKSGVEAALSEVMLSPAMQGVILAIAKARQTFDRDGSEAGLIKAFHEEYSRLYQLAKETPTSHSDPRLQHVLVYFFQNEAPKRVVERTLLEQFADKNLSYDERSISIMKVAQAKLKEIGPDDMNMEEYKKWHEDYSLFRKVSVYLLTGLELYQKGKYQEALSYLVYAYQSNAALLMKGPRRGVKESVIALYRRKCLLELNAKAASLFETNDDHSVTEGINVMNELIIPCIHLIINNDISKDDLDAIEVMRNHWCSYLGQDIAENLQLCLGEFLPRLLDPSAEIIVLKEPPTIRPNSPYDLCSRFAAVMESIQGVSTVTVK
Method in brief: as §1

Measured: log2 ratio of Biotin-Ahx-Ub-VS probe labelling

USP16, sequence (Q9Y5T5 whole entry, looked up, the tested form may be a part): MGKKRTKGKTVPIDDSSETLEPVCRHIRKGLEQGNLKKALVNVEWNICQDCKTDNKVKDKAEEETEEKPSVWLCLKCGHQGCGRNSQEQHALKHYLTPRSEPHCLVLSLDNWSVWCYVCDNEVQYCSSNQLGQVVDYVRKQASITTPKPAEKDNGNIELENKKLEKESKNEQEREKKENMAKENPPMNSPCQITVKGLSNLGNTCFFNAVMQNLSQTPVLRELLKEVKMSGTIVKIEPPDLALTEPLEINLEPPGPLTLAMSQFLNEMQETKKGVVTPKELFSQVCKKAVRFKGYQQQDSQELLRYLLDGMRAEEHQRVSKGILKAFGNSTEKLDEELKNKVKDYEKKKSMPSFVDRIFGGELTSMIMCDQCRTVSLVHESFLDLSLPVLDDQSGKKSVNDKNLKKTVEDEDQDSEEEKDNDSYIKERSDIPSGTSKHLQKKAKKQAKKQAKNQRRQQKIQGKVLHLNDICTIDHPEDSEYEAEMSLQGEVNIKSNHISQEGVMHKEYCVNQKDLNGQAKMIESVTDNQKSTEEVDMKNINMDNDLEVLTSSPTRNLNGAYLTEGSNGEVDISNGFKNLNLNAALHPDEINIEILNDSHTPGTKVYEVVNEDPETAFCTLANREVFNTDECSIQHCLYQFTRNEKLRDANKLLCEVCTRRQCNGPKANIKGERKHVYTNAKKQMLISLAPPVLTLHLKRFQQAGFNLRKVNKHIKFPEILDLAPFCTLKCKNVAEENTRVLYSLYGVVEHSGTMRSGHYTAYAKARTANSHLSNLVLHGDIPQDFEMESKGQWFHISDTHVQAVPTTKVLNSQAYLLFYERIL
USP24, sequence (Q9UPU5 whole entry): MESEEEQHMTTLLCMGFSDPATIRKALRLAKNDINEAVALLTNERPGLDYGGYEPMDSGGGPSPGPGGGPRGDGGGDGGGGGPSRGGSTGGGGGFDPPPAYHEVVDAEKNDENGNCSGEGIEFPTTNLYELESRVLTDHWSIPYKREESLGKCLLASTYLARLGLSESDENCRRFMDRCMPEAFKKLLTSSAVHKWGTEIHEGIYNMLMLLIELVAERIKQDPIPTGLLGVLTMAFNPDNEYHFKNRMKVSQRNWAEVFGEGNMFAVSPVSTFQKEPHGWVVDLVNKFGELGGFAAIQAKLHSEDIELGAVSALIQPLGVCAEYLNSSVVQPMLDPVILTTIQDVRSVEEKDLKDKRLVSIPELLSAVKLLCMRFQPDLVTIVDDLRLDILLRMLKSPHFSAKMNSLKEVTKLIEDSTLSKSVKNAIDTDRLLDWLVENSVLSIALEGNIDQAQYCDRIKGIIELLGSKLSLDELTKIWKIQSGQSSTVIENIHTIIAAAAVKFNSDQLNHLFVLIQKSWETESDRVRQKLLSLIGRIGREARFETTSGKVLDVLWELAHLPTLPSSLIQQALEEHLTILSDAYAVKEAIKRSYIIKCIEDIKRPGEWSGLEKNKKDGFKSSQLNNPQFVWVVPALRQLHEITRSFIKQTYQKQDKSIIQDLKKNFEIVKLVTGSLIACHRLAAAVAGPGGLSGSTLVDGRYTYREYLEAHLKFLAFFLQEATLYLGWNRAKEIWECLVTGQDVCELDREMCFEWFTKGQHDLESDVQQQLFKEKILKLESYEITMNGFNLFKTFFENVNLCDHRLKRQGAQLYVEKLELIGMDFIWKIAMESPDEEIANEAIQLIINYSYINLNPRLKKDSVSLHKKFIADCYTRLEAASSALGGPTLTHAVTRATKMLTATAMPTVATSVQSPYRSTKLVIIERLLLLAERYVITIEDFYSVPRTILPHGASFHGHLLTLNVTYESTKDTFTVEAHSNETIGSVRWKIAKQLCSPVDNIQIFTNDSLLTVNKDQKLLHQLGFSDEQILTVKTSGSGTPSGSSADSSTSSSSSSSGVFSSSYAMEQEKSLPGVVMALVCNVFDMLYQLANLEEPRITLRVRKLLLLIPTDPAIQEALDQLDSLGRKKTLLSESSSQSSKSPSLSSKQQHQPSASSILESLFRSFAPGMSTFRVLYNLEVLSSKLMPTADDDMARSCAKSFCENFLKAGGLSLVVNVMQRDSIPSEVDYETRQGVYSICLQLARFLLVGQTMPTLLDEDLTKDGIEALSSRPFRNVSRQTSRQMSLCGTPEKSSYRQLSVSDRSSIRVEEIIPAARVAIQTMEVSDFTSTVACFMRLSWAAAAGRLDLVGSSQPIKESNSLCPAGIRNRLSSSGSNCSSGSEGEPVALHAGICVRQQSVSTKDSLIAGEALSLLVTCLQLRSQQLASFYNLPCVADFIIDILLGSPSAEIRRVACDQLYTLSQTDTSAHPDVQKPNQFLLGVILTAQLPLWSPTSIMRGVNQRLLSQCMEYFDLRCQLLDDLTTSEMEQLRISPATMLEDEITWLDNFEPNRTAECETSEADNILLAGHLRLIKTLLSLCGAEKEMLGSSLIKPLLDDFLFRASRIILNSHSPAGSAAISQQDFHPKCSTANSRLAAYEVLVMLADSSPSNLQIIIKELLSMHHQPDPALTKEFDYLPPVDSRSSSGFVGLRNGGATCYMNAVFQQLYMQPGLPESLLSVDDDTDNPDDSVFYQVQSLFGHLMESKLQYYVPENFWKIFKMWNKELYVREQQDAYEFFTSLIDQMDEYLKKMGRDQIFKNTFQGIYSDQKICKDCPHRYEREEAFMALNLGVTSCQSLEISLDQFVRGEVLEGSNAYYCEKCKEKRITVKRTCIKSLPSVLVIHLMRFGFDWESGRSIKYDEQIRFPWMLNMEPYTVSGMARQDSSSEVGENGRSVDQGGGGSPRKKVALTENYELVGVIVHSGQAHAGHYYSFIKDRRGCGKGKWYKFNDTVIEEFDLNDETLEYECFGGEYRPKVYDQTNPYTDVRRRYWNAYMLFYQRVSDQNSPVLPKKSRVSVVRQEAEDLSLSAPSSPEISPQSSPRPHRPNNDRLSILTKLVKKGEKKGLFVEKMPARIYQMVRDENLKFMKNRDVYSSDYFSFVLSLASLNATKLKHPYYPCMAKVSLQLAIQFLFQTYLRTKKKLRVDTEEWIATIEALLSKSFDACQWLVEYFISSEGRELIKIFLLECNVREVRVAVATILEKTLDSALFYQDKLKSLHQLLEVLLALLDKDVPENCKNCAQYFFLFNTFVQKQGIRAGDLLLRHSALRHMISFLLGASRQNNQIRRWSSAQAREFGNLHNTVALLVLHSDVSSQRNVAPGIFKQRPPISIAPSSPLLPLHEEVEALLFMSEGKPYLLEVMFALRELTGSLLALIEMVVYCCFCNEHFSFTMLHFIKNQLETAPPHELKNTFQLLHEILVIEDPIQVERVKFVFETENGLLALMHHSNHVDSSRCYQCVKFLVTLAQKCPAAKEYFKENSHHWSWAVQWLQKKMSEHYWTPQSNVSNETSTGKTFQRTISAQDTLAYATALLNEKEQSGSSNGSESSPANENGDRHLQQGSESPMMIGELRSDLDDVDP

Cc1cccnc1NC(=O)C1CCN(C(=O)CCl)CC1.Cl
inactive: USP16 0.018 | USP19 -0.314 | USP24 -0.409 | USP25 -0.184 | USP28 -0.564
